# What was measured:
# Details in all cases: Compound concentration 20.0 uM, Protein concentration 2.0 uM, Result type QC Liability
# [1] = target: Tyrosine-protein kinase ABL1 (Homo sapiens) (UniProt P00519)
# [2] = target: Cyclin-dependent kinase 2 (Homo sapiens) (UniProt P24941)
# [3] = target: Casein kinase I isoform delta (Homo sapiens) (UniProt P48730)
# [4] = target: Glycogen synthase kinase-3 beta (Homo sapiens) (UniProt P49841)
# [5] = target: Mitogen-activated protein kinase 1 (Homo sapiens) (UniProt P28482)
# [6] = target: T1, Aurora kinase A (Homo sapiens) (UniProt O14965)
# T1 sequence (whole entry): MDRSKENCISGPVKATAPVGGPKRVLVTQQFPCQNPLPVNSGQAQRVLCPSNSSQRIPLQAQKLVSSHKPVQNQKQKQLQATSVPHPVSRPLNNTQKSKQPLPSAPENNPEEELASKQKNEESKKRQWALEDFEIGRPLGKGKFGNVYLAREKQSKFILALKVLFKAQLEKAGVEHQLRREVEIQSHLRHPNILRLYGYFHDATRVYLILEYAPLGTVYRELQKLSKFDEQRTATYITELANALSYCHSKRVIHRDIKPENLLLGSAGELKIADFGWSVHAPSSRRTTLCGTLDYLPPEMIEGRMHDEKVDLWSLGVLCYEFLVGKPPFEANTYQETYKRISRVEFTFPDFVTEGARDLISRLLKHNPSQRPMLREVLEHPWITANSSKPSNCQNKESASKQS
# Sequence of Casein kinase I isoform delta (Homo sapiens) (P48730 whole entry, looked up, canonical isoform): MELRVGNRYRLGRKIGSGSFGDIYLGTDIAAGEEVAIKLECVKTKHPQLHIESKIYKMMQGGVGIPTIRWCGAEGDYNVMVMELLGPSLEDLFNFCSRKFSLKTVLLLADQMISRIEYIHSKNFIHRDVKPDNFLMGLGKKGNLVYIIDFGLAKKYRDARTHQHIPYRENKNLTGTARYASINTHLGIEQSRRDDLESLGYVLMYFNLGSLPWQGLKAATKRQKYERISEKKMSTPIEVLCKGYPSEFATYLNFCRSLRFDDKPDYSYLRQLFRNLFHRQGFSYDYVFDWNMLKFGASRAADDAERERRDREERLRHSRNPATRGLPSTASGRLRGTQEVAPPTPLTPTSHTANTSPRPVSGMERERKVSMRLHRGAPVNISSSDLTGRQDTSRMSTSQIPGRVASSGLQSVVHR
# Sequence of Tyrosine-protein kinase ABL1 (Homo sapiens) (P00519 whole entry): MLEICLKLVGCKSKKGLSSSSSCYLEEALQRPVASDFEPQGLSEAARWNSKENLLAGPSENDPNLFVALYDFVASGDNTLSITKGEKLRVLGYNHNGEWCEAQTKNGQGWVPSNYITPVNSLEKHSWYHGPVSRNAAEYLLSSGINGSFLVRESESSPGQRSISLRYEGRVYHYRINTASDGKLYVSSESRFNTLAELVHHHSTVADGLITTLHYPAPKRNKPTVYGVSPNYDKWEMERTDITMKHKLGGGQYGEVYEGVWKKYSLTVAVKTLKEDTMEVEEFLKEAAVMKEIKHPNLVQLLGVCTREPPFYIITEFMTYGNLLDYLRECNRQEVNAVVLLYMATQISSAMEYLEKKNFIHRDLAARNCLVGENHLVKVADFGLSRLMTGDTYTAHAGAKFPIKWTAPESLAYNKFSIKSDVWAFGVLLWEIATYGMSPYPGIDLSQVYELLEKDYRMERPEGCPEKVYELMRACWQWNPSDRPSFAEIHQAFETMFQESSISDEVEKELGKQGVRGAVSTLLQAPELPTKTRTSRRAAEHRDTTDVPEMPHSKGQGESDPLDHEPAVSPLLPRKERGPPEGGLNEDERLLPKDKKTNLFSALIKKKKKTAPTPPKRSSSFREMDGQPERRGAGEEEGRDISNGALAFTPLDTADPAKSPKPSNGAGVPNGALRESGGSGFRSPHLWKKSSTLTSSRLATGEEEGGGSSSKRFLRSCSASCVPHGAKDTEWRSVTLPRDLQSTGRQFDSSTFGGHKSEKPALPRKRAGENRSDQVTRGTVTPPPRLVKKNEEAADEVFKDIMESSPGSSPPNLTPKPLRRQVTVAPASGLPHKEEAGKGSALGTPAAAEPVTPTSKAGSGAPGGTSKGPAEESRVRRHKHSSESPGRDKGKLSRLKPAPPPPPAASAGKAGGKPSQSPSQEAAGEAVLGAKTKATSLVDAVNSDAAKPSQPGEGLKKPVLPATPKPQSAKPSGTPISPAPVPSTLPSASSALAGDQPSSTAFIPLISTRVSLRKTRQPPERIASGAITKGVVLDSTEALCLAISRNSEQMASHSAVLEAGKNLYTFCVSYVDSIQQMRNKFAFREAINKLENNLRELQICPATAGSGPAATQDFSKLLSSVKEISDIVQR
# Sequence of Mitogen-activated protein kinase 1 (Homo sapiens) (P28482 whole entry): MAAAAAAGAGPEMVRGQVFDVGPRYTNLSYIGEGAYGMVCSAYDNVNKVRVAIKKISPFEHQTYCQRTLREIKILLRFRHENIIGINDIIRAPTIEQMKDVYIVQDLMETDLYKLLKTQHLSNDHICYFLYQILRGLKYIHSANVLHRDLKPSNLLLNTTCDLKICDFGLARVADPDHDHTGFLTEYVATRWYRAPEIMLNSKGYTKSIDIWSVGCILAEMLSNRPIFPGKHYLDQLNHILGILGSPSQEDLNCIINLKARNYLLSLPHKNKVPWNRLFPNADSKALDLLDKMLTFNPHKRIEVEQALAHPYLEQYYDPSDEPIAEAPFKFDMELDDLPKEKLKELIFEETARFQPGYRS
# Sequence of Glycogen synthase kinase-3 beta (Homo sapiens) (P49841 whole entry, looked up): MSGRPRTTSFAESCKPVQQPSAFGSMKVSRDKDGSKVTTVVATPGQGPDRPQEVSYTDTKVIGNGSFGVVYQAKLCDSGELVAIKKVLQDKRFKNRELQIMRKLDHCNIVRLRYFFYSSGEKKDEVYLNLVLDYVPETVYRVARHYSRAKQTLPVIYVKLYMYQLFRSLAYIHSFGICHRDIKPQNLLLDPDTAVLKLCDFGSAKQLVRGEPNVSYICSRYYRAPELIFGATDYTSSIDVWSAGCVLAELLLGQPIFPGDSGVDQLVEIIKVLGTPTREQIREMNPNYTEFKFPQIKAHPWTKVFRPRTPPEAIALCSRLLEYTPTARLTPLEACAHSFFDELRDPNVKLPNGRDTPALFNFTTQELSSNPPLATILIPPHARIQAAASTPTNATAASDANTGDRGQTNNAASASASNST
Compound,ΔTm [1],ΔTm [2],ΔTm [3],ΔTm [4],ΔTm [5],ΔTm [6]
CN1C(=O)[C@@H](NC(=O)c2cc(Cc3ccccc3)on2)COc2ccccc21,-2.16 °C,-0.24 °C,-4.18 °C,-4.43 °C,-1.79 °C,-1.24 °C
CCCS(=O)(=O)N[C@H]1C[C@@H](N(C)c2ncnc3[nH]ccc23)C1,1.02 °C,0.96 °C,0.73 °C,1.39 °C,0.29 °C,3.25 °C
C=CC(=O)Nc1ccc(C(=O)Nc2[nH]nc3c2CN(C(=O)N[C@H](CN(C)C)c2ccccc2)C3(C)C)cc1,4.89 °C,3.53 °C,1.06 °C,6.48 °C,6.56 °C,7.89 °C
O=C(Nc1ccc(C(O)(C(F)(F)F)C(F)(F)F)cc1)c1ccc(C(F)(F)F)cc1,0.76 °C,1.61 °C,1.47 °C,-0.34 °C,0.19 °C,0 °C
CN(C)c1ncc2cc(-c3ccc(-c4ncccc4F)cc3Cl)c(=O)n(C[C@H]3OC[C@H](N)CO3)c2n1,-0.17 °C,0.29 °C,0.68 °C,-0.87 °C,-0.05 °C,-1.8 °C
C=C(F)C(=O)N1CCN(c2nc(OC[C@@H]3CCCN3C)nc3c2CCN(c2cccc4cccc(Cl)c24)C3)C[C@@H]1CC#N,-0.03 °C,0.01 °C,0.31 °C,0.36 °C,0.14 °C,-0.49 °C
Cc1c(CCC(=O)O)cccc1NC(=O)[C@@H](c1ccc(-c2cncc(Cl)c2)c(F)c1)C1CCCC1,1.34 °C,-0.35 °C,-0.06 °C,0.61 °C,-0.61 °C,4.78 °C
CNS(=O)(=O)c1ccc(N(C)C)c(Nc2ncnc3cc(OC)c(OC)cc23)c1,3.42 °C,-0.02 °C,0.23 °C,-0.61 °C,0.24 °C,-1.08 °C
CC(=O)Nc1nc(C)c(S(=O)(=O)Nc2ccc(C(O)(C(F)(F)F)C(F)(F)F)cc2)s1,0.65 °C,0.74 °C,0.36 °C,0.5 °C,0.18 °C,1.27 °C
CO[C@H]1CC[C@H](N(c2cc(F)c(Oc3ncc(Cn4nccn4)cc3C(F)(F)F)cc2C(=O)O)C(=O)[C@H]2CC[C@H](C)CC2)CC1,-0.55 °C,-0.98 °C,-0.04 °C,-1.43 °C,0.48 °C,-0.75 °C
CC(C)(C)NC(=O)c1cncn1C1CCN(c2ccc(-c3nnc(C(F)(F)F)o3)cn2)CC1,1.4 °C,0.97 °C,0.21 °C,-0.09 °C,0.18 °C,0.23 °C
Cc1c(-c2c(F)cc(C(N)=O)c3[nH]c4c(c23)CC[C@H](C(C)(C)O)C4)cccc1-n1c(=O)c2cccc(F)c2n(C)c1=O,3.83 °C,0.48 °C,0.11 °C,0.79 °C,-0.33 °C,10.9 °C
Cc1nn(C)c(COc2ccc(N3CCN(S(=O)(=O)N(C)C)CC3)cc2)c1-c1cccc2c(CCCOc3cccc4ccccc34)c(C(=O)O)n(CCN3CCOCC3)c12,0.04 °C,0.39 °C,-0.73 °C,0 °C,-0.31 °C,0.6 °C
CCn1ccc(Nc2ncc3c(n2)-c2c(nn(C)c2-c2ccc(-c4cnn(C)c4)cc2Cl)CC3)n1,3.73 °C,5.04 °C,2.25 °C,5.78 °C,0.81 °C,6.95 °C
Cc1ccc2c(NS(=O)(=O)c3ccccc3Cl)cccc2c1Oc1ncccc1-c1ccnc(N[C@H]2CCCNC2)n1,1.79 °C,0.86 °C,0.45 °C,-0.76 °C,-1.3 °C,1.28 °C
Nc1ncnc2c1c(I)cn2[C@@H]1O[C@H](CO)[C@@H](O)[C@H]1O,2.09 °C,6.73 °C,5.26 °C,2.65 °C,1.65 °C,2.13 °C
Cc1cc2c(cc(C(=O)N[C@H](CO)c3ccc(S(=O)(=O)CC(=O)O)cc3)n2C)c(Cl)c1Cl,1.12 °C,-0.15 °C,-1.41 °C,-0.78 °C,0.62 °C,3.77 °C

# — ChEMBL document CHEMBL5308504, “Tm Shift (DSF) assay results for EUbOPEN Chemogenomics Library” (2023)
